A short description of assay [1]: BSK_LPS_PGE2: BioMAP Diversity Plus: LPS Assay for Prostaglandin E2 (PGE2) Biomarker Activity (AID 2283082).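 As to AC50: secreted prostaglandin E2 measured by ELISA in LPS-stimulated co-culture.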 As to conditions: primary human HUVEC with PBMC; actives raise or lower the signal. A digest of the protocol:
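LPS-activated HUVEC/PBMC co-culture; cmpd dosed, 24 h; PGE2 by ELISA; bidirectional fit vs DMSO; SRB (0.1%, TCA-fixed, 560 nm) in parallel plates for overt cytotox.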

Read-out in assay [2]: Macrophage colony-stimulating factor (MCSF), CSF1 (gene 1435)
As to the kind of experiment: BSK_LPS_MCSF: BioMAP Diversity Plus: LPS Assay for Macrophage colony-stimulating factor (MCSF) Biomarker Activity (AID 2283083). As to conditions: primary human HUVEC with PBMC; actives raise or lower the signal. The method in brief:
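Bidirectional fit versus DMSO of ELISA-measured M-CSF in co-cultured human umbilical vein endothelial cells and PBMC, sampled 24 h after dosing.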

Read-out in assay [3]: Tissue Factor, F3 (gene 2152)
The assay can be described thus: BSK_LPS_TissueFactor: BioMAP Diversity Plus: LPS Assay for Tissue Factor Biomarker Activity (AID 2283084). As to conditions: primary human HUVEC with PBMC; actives raise or lower the signal. A digest of the protocol:
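Read-out: CD142 ELISA, 24 h. System: LPS-driven human endothelial/PBMC co-culture. Analysis: up- or down-signal fitted against DMSO.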

Read-out in assay [4]: Tumor necrosis factor (Homo sapiens) (UniProt P01375)
As to the kind of experiment: BSK_LPS_TNFa: BioMAP Diversity Plus: LPS Assay for Tumour Necrosis Factor alpha (TNFa) Biomarker Activity (AID 2283085). As to conditions: primary human HUVEC with PBMC; actives raise or lower the signal. A digest of the protocol:
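Read-out is ELISA of TNFa in primary human endothelial cell–PBMC co-cultures at 24 h after compound. Activity in either direction was fitted against DMSO.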

Read-out in assay [5]: Vascular cell adhesion molecule 1 (VCAM1), VCAM1 (gene 7412)
As to the kind of experiment: BSK_LPS_VCAM1: BioMAP Diversity Plus: LPS Assay for Vascular cell adhesion molecule 1 (VCAM1) Biomarker Activity (AID 2283086). As to conditions: primary human HUVEC with PBMC; actives raise or lower the signal. A digest of the protocol:
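HUVEC + PBMC co-culture, LPS system; compound 24 h; VCAM-1 by ELISA; bidirectional fit vs DMSO control; parallel SRB (0.1%, TCA-fixed, 560 nm) for cytotoxicity.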

Read-out in another assay: CD40, CD40 (gene 958)
The assay can be described thus: BSK_SAg_CD40: BioMAP Diversity Plus: SAg Assay for CD40 Biomarker Activity (AID 2283088). As to conditions: primary human HUVEC with PBMC; actives raise or lower the signal. A digest of the protocol:
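Endpoint derived by fitting increases or decreases versus DMSO controls. CD40 is detected by fluorescence ELISA in a human vascular co-culture of endothelium and PBMC at 24 h.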

Read-out in the next assay: CD69, CD69 (gene 969)
As to the kind of experiment: BSK_SAg_CD69: BioMAP Diversity Plus: SAg Assay for CD69 Biomarker Activity (AID 2283089).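 As to AC50: cell surface CD69 protein quantified by ELISA with fluorescence detection.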 As to conditions: primary human HUVEC with PBMC; actives raise or lower the signal. The method in brief:
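ELISA, fluorescence read-out: CD69 on human umbilical vein endothelial cell + PBMC co-culture, 24 h post-dosing. Gain or loss of signal fitted bidirectionally against DMSO baseline.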

Read-out in assay [6]: Monocyte Chemoattractant Protein-1 (MCP1), CCL2 (gene 6347)
As to the kind of experiment: BSK_SAg_MCP1: BioMAP Diversity Plus: SAg Assay for Monocyte Chemoattractant Protein-1 (MCP1) Biomarker Activity (AID 2283090). As to conditions: primary human HUVEC with PBMC; actives raise or lower the signal. The method in brief:
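MCP-1 levels in the endothelial–PBMC SAg co-culture were quantified by ELISA at 24 h post-dosing; both increases and decreases versus DMSO scored. Cytotoxicity monitored by SRB total protein in parallel cultures.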

Read-out in assay [7]: E-selectin (Homo sapiens) (UniProt P16581)
The assay can be described thus: BSK_SAg_Eselectin: BioMAP Diversity Plus: SAg Assay for Eselectin Biomarker Activity (AID 2283091). As to conditions: primary human HUVEC with PBMC; actives raise or lower the signal. The method in brief: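 Endpoint values derive from bidirectional fitting relative to DMSO, using ELISA-measured E-selectin in a human vascular co-culture (umbilical vein endothelium plus PBMC) sampled 24 h after dosing.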

Assay [8] in a line: BSK_SAg_PBMCCytotoxicity: PBMC Cytotoxicity Assessment in the BioMAP Diversity Plus: SAg Assay (AID 2283093).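 Also: PBMC viability measured as Alamar Blue reduction fluorescence at 546/580 nm; fitted both ways against DMSO so a hit may be loss or gain of signal.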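 As to AC50: PBMC superantigen activated with SEB plus TSST-1 one hour after compound addition.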 As to conditions: primary human HUVEC with PBMC. A digest of the protocol: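 Compound added to 75,000 PBMC/well for 1 h; SEB and TSST-1 then added at 20 ng/mL final each; 90 h incubation; Alamar Blue 6 h; read 546/580 nm ex/em. Activity fitted bidirectionally relative to DMSO baseline.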

Read-out in assay [9]: Interleukin-8 (IL8), CXCL8 (gene 3576)
The assay can be described thus: BSK_SAg_IL8: BioMAP Diversity Plus: SAg Assay for Interleukin-8 (IL8) Biomarker Activity (AID 2283094). As to conditions: primary human HUVEC with PBMC; actives raise or lower the signal. The method in brief:
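ELISA read-out of IL-8 in a primary human vascular co-culture (umbilical vein endothelium plus PBMC), taken 24 h after compound addition. Values derive from bidirectional fits against DMSO negative controls.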

Assay [10] is described as follows: BSK_SAg_Proliferation: Cell Proliferation Assessment in the BioMAP Diversity Plus: SAg Assay (AID 2283095).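 Also: relative cell number as total protein by SRB absorbance in sub-confluent culture.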 As to conditions: primary human HUVEC with PBMC. The method in brief: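 Cells (endothelium plus PBMC, human primary) were dosed with chemical, cultured 96 h, fixed in 10% TCA and stained with 0.1% SRB. Absorbance at 560 nm gave relative protein, fitted bidirectionally relative to DMSO.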

Assay [11] in a line: BSK_SAg_SRB: Viability Assessment in the BioMAP Diversity Plus: SAg Assay (AID 2283096).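 Also: cells read one day after compound addition; hits may be either gain or loss of signal compared with DMSO.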 As to conditions: primary human HUVEC with PBMC. The method in brief: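 Total protein by sulforhodamine B staining, 24 h after dosing, in HUVEC–PBMC co-culture; DMSO-referenced bidirectional fitting.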
Read-out in assay [12]: Monokine induced gamma interferon (MIG), CXCL9 (gene 4283)
As to the kind of experiment: BSK_SAg_MIG: BioMAP Diversity Plus: SAg Assay for Monokine induced gamma interferon (MIG) Biomarker Activity (AID 2283092). As to conditions: primary human HUVEC with PBMC; actives raise or lower the signal. The method in brief:
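ELISA readout of MIG/CXCL9; primary human umbilical vein endothelial cells co-cultured with peripheral blood mononuclear cells; 24 h post-dose; gain/loss fit vs DMSO baseline.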

The target in assay [13] is human CYP2D6, CYP2D6 (gene 1565) (UniProt P10635). The assay can be described thus: NVS_ADME_hCYP2D6: NovaScreen (NVS) CYP450-related Enzyme Activity (ADME) Assay for human CYP2D6 (AID 2283107; active = hit-call score of the fitted dose curve at least 0.9, where 1 is the maximum). A digest of the protocol:
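Biochemical fluorescence assay, insect-cell-derived enzyme. Read at 1 h; inhibition taken from loss of signal against acetonitrile. Screened at 10 uM in duplicate, with concentration series for actives.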

For assay [14], the target named is human CYP2A6, CYP2A6 (gene 1548) (UniProt P11509). The assay can be described thus: NVS_ADME_hCYP2A6: NovaScreen (NVS) CYP450-related Enzyme Activity (ADME) Assay for human CYP2A6 (AID 2283099; active = hit-call score of the fitted dose curve at least 0.9, where 1 is the maximum). The method in brief:
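Loss of fluorescence signal relative to acetonitrile vehicle reported CYP2A6 inhibition in a cell-free system using insect-cell-derived enzyme. Readings were taken at 0.5 h; top concentration in follow-up dose series was 20 uM.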

The target of assay [15] is human CYP1A1, CYP1A1 (gene 1543) (UniProt P04798). As to the kind of experiment: NVS_ADME_hCYP1A1: NovaScreen (NVS) CYP450-related Enzyme Activity (ADME) Assay for human CYP1A1 (AID 2283100; active = hit-call score of the fitted dose curve at least 0.9, where 1 is the maximum). A digest of the protocol: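 Inhibition of recombinant CYP1A1 turnover was assessed fluorometrically in a biochemical format 1 h after compound exposure. Testing began at 10 uM in duplicate and progressed to concentration series reaching 20 uM, with on-plate positive and negative controls.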

Each structure is given as a SMILES string. Inconclusive results are not listed. Activity calls are given as the source filed them. The calls were made as follows, unless noted: active = hit-call score of the fitted dose curve at least 0.9, where 1 is the maximum; inactive = score below 0.9.

Chain of Tumor necrosis factor (Homo sapiens) (P01375 whole entry, looked up): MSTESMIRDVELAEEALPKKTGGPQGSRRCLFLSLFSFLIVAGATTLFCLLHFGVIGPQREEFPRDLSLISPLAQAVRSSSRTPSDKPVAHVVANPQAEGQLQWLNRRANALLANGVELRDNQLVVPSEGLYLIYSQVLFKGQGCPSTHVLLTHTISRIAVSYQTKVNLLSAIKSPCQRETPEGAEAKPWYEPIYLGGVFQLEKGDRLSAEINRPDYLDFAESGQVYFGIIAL
Chain of E-selectin (Homo sapiens) (P16581 whole entry, looked up): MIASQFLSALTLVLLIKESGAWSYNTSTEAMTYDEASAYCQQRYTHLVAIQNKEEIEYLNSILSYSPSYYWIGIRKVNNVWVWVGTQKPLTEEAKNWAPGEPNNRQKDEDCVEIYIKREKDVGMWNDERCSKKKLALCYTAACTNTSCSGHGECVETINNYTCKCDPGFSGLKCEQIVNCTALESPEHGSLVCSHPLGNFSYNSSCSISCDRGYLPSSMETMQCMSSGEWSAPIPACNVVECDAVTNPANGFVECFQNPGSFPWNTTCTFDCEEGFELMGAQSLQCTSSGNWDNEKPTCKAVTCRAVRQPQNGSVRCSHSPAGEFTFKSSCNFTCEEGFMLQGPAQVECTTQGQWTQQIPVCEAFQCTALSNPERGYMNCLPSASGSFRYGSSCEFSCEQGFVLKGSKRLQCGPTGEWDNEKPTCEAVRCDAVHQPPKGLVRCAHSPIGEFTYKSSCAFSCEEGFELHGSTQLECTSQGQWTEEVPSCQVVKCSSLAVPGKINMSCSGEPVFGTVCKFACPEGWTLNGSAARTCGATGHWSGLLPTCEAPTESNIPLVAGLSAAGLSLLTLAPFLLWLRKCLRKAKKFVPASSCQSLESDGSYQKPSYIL
Chain of human CYP2D6, CYP2D6 (gene 1565) (P10635 whole entry, looked up): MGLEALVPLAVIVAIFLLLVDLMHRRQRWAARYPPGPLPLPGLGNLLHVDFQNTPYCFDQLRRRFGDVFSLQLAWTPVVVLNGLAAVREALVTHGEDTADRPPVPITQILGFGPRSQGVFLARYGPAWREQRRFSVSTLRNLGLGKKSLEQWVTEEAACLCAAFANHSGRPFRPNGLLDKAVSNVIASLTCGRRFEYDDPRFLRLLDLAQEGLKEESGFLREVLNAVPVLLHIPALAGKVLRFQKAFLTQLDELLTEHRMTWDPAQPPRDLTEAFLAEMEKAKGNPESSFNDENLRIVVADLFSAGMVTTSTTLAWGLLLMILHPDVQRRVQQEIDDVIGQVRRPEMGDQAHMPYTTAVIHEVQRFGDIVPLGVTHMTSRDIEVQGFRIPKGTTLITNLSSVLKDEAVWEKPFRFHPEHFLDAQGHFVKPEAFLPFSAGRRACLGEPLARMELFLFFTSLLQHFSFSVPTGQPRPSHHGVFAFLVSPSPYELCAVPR
Chain of human CYP2A6, CYP2A6 (gene 1548) (P11509 whole entry, looked up): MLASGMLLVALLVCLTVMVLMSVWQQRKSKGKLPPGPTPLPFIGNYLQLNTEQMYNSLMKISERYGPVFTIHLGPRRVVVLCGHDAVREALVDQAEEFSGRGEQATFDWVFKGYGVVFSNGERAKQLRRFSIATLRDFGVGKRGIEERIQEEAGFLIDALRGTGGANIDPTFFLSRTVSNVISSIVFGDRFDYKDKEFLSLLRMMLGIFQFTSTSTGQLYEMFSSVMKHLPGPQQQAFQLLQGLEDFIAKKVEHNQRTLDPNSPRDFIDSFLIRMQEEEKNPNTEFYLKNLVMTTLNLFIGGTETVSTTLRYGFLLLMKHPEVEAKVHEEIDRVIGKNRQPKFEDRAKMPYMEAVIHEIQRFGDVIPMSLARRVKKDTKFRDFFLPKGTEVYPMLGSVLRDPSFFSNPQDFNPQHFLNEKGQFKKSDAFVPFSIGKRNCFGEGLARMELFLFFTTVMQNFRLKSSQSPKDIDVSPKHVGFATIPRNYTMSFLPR
Chain of human CYP1A1, CYP1A1 (gene 1543) (P04798 whole entry, looked up): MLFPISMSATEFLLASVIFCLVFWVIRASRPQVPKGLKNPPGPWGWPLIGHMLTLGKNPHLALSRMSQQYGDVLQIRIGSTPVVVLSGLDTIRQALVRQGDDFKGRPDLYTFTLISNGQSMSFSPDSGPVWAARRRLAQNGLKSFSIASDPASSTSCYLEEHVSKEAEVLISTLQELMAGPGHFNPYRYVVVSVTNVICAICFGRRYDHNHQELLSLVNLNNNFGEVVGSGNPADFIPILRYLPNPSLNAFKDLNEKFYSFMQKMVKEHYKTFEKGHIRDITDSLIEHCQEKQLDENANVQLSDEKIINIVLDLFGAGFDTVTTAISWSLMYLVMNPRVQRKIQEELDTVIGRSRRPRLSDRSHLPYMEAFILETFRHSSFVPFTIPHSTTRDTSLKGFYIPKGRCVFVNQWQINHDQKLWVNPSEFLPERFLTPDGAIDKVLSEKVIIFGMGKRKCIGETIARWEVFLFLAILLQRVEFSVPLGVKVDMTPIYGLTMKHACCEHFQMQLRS

Usually AC50 stands for the midpoint of the concentration-response curve, whichever way the signal moves. For `CO[C@H]1/C=C/O[C@@]2(C)Oc3c(C)c(O)c4c(O)c(c(/C=N/N5CCN(C)CC5)c(O)c4c3C2=O)NC(=O)/C(C)=C\C=C\[C@H](C)[C@H](O)[C@@H](C)[C@@H](O)[C@@H](C)[C@H](OC(C)=O)[C@@H]1C`, the outcome in assay [1] is “inactive”; in assay [2] it was “inactive”; in assay [3] it was “inactive”; in assay [4], “inactive”; in [5], “inactive”; with CD40, CD40 (gene 958), “inactive”. Also, the result in assay [6], in assay [7], in [9] and in assay [11] was inactive. Also, the half-maximal activity concentration (AC50) with CD69, CD69 (gene 969) was 0.64 µM (active); in assay [8] it was 9.8 µM (active); in assay [10] it was 17.6 µM (active).

Take `O=C1O[C@H]([C@@H](O)CO)C(O)=C1O`: the outcome in [1] was “inactive”; in assay [2], “inactive”; in assay [3], “inactive”; in assay [4], “inactive”; in assay [5], “inactive”; in the assay with CD40, CD40 (gene 958), “inactive”. Further, the outcome is “inactive” with CD69, CD69 (gene 969); “inactive” in assay [6]; “inactive” in assay [7]; “inactive” in [12]; “inactive” in assay [8]; “inactive” in assay [9]. Also, the outcome in [10] and in [11] was inactive.

As to `CC(C)(O)c1ccc(CNC(=O)c2cccnc2Oc2ccc3nonc3c2)cc1`, the outcome in assay [1] was “inactive”; in assay [2], “inactive”; in assay [3] it was “inactive”; in assay [5], “inactive”; with CD40, CD40 (gene 958), “inactive”; with CD69, CD69 (gene 969) it was “inactive”. Also, the result in [6], in assay [8], in assay [9], in [10] and in assay [11] was inactive. Moreover, the values for the AC50 in [4] and in assay [7] were 1.49 µM (active) and 1.4 µM (active), respectively.

`CC(C)(c1cc(Br)c(O)c(Br)c1)c1cc(Br)c(O)c(Br)c1`: the result in [1] was inactive. Also, the AC50 in assay [2] is 23.5 µM (active); in assay [3], 30.1 µM (active); in [4], 19.1 µM (active); in [5], 26.7 µM (active); with CD40, CD40 (gene 958) it was 23 µM (active); with CD69, CD69 (gene 969), 28.4 µM (active). Moreover, the half-maximal activity concentration (AC50) in assay [6] was 29 µM (active); in [7], 22.1 µM (active); in assay [12] it was 36.1 µM (active); in assay [9] it was 30.4 µM (active); in assay [10], 25.4 µM (active); in [11], 29.4 µM (active).

For `COc1cccc([C@H](O)C2CCN(CCc3ccc(F)cc3)CC2)c1OC`, the outcome in [1] was “inactive”; in assay [2] it was “inactive”; in assay [3] it was “inactive”; in [4], “inactive”; in assay [5], “inactive”; with CD40, CD40 (gene 958), “inactive”. The outcome with CD69, CD69 (gene 969) is “inactive”; in assay [6], “inactive”; in assay [7], “inactive”; in assay [8] it was “inactive”; in assay [9], “inactive”; in [10] it was “inactive”. For the same compound, the half-maximal activity concentration (AC50) in assay [13] was 5.29 µM (active).

Turning to `Clc1ccccc1C(c1ccccc1)(c1ccccc1)n1ccnc1`, the AC50 in assay [1] was 5.45 µM (active); in assay [2] it was 28.3 µM (active); in assay [3] it was 31.9 µM (active); in [4] it was 32.9 µM (active); in assay [5], 22.4 µM (active); in the assay with CD40, CD40 (gene 958), 20 µM (active). For the same compound, the AC50 in the assay with CD69, CD69 (gene 969) is 24.3 µM (active); in [6], 26.1 µM (active); in assay [7] it was 14 µM (active); in assay [12], 35.1 µM (active); in assay [8], 33.1 µM (active); in assay [9], 11.6 µM (active). The values for the concentration at half-maximal activity (AC50) in assay [10], in assay [15] and in assay [13] were 9.32 µM (active), 2.68 µM (active) and 3.72 µM (active), respectively. In addition, in [14], the compound was classed as inactive.

Values taken from PubChem BioAssay (EPA / NIEHS).
